# Experimental data: PubChem BioAssay AID1347426 (Functional Genomics Laboratory (NCATS/FGL), 2020)
# The campaign covered roughly 31,000 sequences. About 1,400 (4.5%) were called active. This is one part of a sample in which actives are shown more often than they occur.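 Rule for the calls: active = median seed-adjusted z-score above 1 or below -1; inactive = the rest.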
# Assay: Novel Modifiers of Survival Motor Neuron (SMN) Protein: Gene Identification via Genome-wide siRNA Screen;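 note: luminescence tracks full-length SMN protein made from the SMN2 reporter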
# Conditions: HEK293T SMN2-luciferase reporter, siRNA knockdown, 72 h; actives lie on both sides
# How it was run: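 Luciferase signal, proportional to full-length SMN made from an SMN2 cDNA reporter in stable HEK293T cells, was read 72 h after siRNA reverse transfection. Values were expressed as MAD scores after non-targeting-control normalization and log10 conversion; seed analysis flagged off-targets.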
row,Sequence,median seed-adjusted z-score
1,GGAUCAUGACCUAUGCUAATT against AKAP3,0.0138 (inactive)
2,GGAAGUUGUUCAACGAGAUTT against MLPH,-1.2 (active)
3,GCUAGUCAAGGUUCCUAAATT against GTF2F2,-1.14 (active)
4,GGAAUGCUCCAAAAUGGGATT against FKBP1B,-0.561 (inactive)
5,GCCUAUUAUGGACAACAAUTT against IKZF2,0.514 (inactive)
6,CAAAGUGACCAAGCAGAGATT against SF3A2,-1.7 (active)
7,GCCUCACCUCAAUUGCAAATT against ANP32D,-0.714 (inactive)
8,CGCUUUUCGUUGUAAAUAUTT against NKX2-2,-0.0805 (inactive)
9,GGAUCAAUGUGACGGAGAATT against EMILIN2,0.726 (inactive)
10,CCUUGAUCCUCGACUGUAATT against COL5A1,-0.00475 (inactive)
11,CCAAUCUGGUGACGAUUUATT against SP110,-0.788 (inactive)
12,CCUCAUUUGUCUACACCAUTT against RAD51L1,0 (inactive)
13,GCACCAUAGACUUUCGGGATT against HPCA,0.12 (inactive)
14,CAAGAAAACCAGAAUGGAATT against SERPING1,-0.244 (inactive)
15,GGAUGAUGUGCGUAACAGATT against HAO1,0.421 (inactive)
16,GCAGGGUCAUUACGACUCATT against PAX9,-1.16 (active)
17,CGAUGGACAGUGUCUCUUATT against ALG6,0.106 (inactive)
18,CCAGAUGGAUGUACACUGUTT against PDE6C,0.205 (inactive)
19,UGAAAGGACUUGUCUGAAATT against CHST6,0.372 (inactive)
20,GAAAAUUGCUCACUUUGAUTT against DAPK2,0.268 (inactive)
21,GGCAAAUGGUUGAGACUGATT against YWHAE,1.38 (active)
22,GGACUGCUUCAUAUACUGATT against GLT8D1,1.22 (active)

row,Sequence,median seed-adjusted z-score
1,CAACCACCAUCUGACCUUUTT against MMP15,-0.0489 (inactive)
2,GGACGGAUCUCAAUCGAAATT against CPO,0.0875 (inactive)
3,GAUUGCAGCCAAUCCCUUUTT against TBX6,0.144 (inactive)
4,CAACAACUGCUACCAAGAUTT against SLC6A4,1.43 (active)
5,CAUCAAAUAUGACAACUUUTT against GALNTL4,0 (inactive)
6,GGCCGUUACUGAUUGAGCUTT against CAPN7,0.125 (inactive)
7,GACUCAUACGAGCGCAUUATT against SEMA4F,0.139 (inactive)
8,CCUUCAUUGAGGACCUGAATT against PTP4A3,0.354 (inactive)
9,GGUUAUAUACCACCUUAUATT against QRSL1,-0.539 (inactive)
10,GGUCCAUGGUGGAAGACGATT against MAL,0.0733 (inactive)
11,CACGGUCUGUUCUCAGAUUTT against MXD4,0.688 (inactive)
12,GAGGCAGUCUUAGAGGAAATT against SPATA21,-1.03 (active)
13,GUCCAAAUACAGUCUCUUATT against MAP3K14,-0.0609 (inactive)
14,CCCUGGUAGUUCCACACCATT against CRHBP,-0.0443 (inactive)
15,CAUGAUAUCUGGACCCAAATT against SSX3,0 (inactive)
16,GGAGAUAGCUUUGCCUAUATT against RBM15B,-0.183 (inactive)
17,GGUAAAGGGAAGUAACUAUTT against SLC2A13,-0.0451 (inactive)
18,CACUUUUUAUAUUUACGUATT against TSPAN4,0.417 (inactive)
19,CAAGGAGCAAGGUUCGGAATT against KIRREL3,-0.206 (inactive)
20,ACAAGUUCUUGGAGCCUUATT against ATP1B2,-0.185 (inactive)
21,CGACUCUGACACCACCAUATT against GOSR2,-1.25 (active)
22,GGAGAGACAUCGUCAGCUATT against AGXT,0.017 (inactive)

row,Sequence,median seed-adjusted z-score
1,CAGUGGAUAUAUCCAGUCATT against RAB20,-0.334 (inactive)
2,GUGAAGAAGUUGCUUAUUATT against MAST1,-0.0897 (inactive)
3,CCGUAUGAAUGUAAGUAUUTT against ZNF441,0.578 (inactive)
4,ACAAGCACCUAGACCAUGATT against ANGPTL4,1.37 (active)
5,GGAAGUAUUAGGGUACAAATT against SOS2,0.3 (inactive)
6,CUAUAUCUCCAACACUUUUTT against SMARCD3,0.247 (inactive)
7,CCUUAUCCGCUACCUCCAATT against TAF5L,0.409 (inactive)
8,GACUUUCACAGUUCACCGATT against KCTD3,0.603 (inactive)
9,CACUGAUUUUGGAUGCUCUTT against HES1,-0.262 (inactive)
10,CAGGUUCUCUAAUUGAACATT against NFX1,-0.256 (inactive)
11,CCAACGAACUCCUUACUUATT against SCP2,0.413 (inactive)
12,AGAAUGUGCGGCUUAUUGATT against CCDC88B,-0.153 (inactive)
13,GUACAAUCGUUGACAAUGATT against PPEF1,-0.58 (inactive)
14,GACCCAUACAGAAAGUAGATT against SSR1,-0.434 (inactive)
15,GGAUGAGGUCUUCACCAAATT against NENF,-0.778 (inactive)
16,GCAGGUCAAAUUUCCAUAATT against ZNF175,-0.0194 (inactive)
17,GAUGCUGGUUGGUUCGAUATT against MFSD4,-1.89 (active)
18,GGACAGCUACGUGAAGAUUTT against PAK6,-0.57 (inactive)
19,GGCGACUGUUUAUACAUGATT against ALDH7A1,-0.406 (inactive)
20,GCUUUACAUGGUUUUCGAATT against CASK,-0.422 (inactive)
21,GCUAUUGAGUUUGCCCAAATT against ADHFE1,0.418 (inactive)
22,GGUUAACCCAGAACGUAAATT against TCP1,-1.02 (active)

row,Sequence,median seed-adjusted z-score
1,GCAAAGGCACUGAAUCGAATT against MAP4K5,-0.309 (inactive)
2,GAAAAUCACCAAAACAUACTT against WHSC1,1.17 (active)
3,GCUCUUCUAGACAUCGAUATT against NUBP1,-0.0975 (inactive)
4,GCUUCUACCUUUACACGGATT against PDE1A,0 (inactive)
5,CUGACAGUGUGGAUCGAUATT against COL12A1,0.00422 (inactive)
6,ACAUCUCACGGAUCCUUAATT against PAX4,0.0811 (inactive)
7,GGGUCACAGAGGUCGAUAUTT against PDILT,-0.0994 (inactive)
8,CAAGAAUCAUUAAUACAAATT against CCL2,0.651 (inactive)
9,ACAUGGACAAUGCCGCAGATT against HSPBP1,0.368 (inactive)
10,GCACGAAUGAGGACGAUGATT against SPRY4,-1.23 (active)
11,CACCUUUUCUGGAUAGAGATT against DSC1,-0.151 (inactive)
12,GCAAGAAACUCCACCCUUUTT against RGS3,0.065 (inactive)
13,AGAAGAUCAUAGGCAGCAATT against KLK8,0.736 (inactive)
14,CAGUGACCUGCUUCCCUCATT against PROP1,0.303 (inactive)
15,CCACCAUAGGAUAUGGUUATT against KCNJ16,-0.705 (inactive)
16,CAUCCUCAUUUGAAACCGUTT against CREBL1,-0.348 (inactive)
17,GCAAGAUCUUAUCCACAGATT against CIP29,-1.18 (active)
18,CCAAUACAGUGGACAGUUATT against EMR1,0.255 (inactive)
19,CCACAUUUGUGACGCAAAATT against TPSAB1,0.197 (inactive)
20,GGCCUUACGGGUGUAGUAATT against ZNF419,0.0405 (inactive)
21,GCCUGACUUCGACUGCUCATT against GFER,0.402 (inactive)
22,CAACAGGUAUAACUACAUATT against CNDP2,0.43 (inactive)

row,Sequence,median seed-adjusted z-score
1,GGAACGAGGCAGAUAUGGATT against NMNAT2,-1.58 (active)
2,GCAAGACAAGUGUCGGGAATT against HSPA6,0.364 (inactive)
3,GCUGCAACCUUGACUACUATT against RRM1,-5.51 (active)
4,GACUCGUGGUUUGAAGUGATT against ZNRF1,-0.808 (inactive)
5,GCCCGAUGCUUUCCACAUUTT against SLC5A9,0.15 (inactive)
6,AGGCAAAGACGGAACAACATT against TRIM69,0.214 (inactive)
7,GAUGAUUACAUAUCAGAGATT against ZNF630,-0.533 (inactive)
8,GCCUCAGUUUGAAAUUGUUTT against TBRG1,-1.47 (active)
9,ACAUCUCCGAAAUCGCCUATT against SLC2A8,-0.105 (inactive)
10,GAGCUGAAGUCCUUAGAUATT against EIF2B3,-0.271 (inactive)
11,CGAUGUCAGCAUUUCCGUUTT against EPRS,-0.391 (inactive)
12,GCAAGAGAAUUAGAUCAGATT against SLC16A12,0.0219 (inactive)
13,GAACAGUCCCUGGUUCCCATT against ECSIT,-0.116 (inactive)
14,ACAACCCUCUUAAAACUAATT against IGF2,-0.0306 (inactive)
15,CCCAGGCUCGAAUCCCAUATT against PLD3,0.066 (inactive)
16,GGGACUAUUCCAAAACCCATT against FLAD1,0.367 (inactive)
17,CCAUCUCGACUGACAAGAATT against TNNI3K,-0.178 (inactive)
18,GGGAAUGACUGGAAGACGATT against TTF1,1.76 (active)
19,AUUUAUUUGUUGAGGUUAUTT against PIM3,-1.01 (active)
20,CCACCUUCCUUAUCGACAUTT against FZD8,-0.177 (inactive)
21,GGAGCUACUUAAUCGGGAUTT against ANGEL1,-0.332 (inactive)
